# Screens from PubChem.
# Compounds with a hit are over-represented: about 5.5% of the library has one in this group of screens.
# CBFb-RUNX1 inh: qHTS Assay for Compounds Blocking the Interaction Between CBF-beta and RUNX1 for the Treatment of Acute Myeloid Leukemia; Runt-related transcription factor 1 (Homo sapiens) + Core-binding factor subunit beta …; AlphaScreen CBFb-His/RUNX1-biotin binding, biochemical; Potency, µM (series often up to 59.8 µM), without a hit: at the highest dose activity, negative = inhibition, hits mostly inhibitors; 230,000 tested, under 10 active; also: % of control where 0% means no effect
#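 CBF-beta (His) and RUNX1 (biotin), 30 nM each; 20 min preassociation; + compound, 15 min; + beads 50 ng each (Ni, streptavidin), 90 min; RT; AlphaScreen read.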
# Six1-Eya2 inh: qHTS Assay for Inhibitors of the Six1/Eya2 Interaction; Homeobox protein SIX1 (Homo sapiens) + Protein phosphatase EYA2 (Homo sapiens), …; AlphaScreen GST-Six1/His-Eya2 binding, biochemical; hits give low values; activity change, % (no concentration beside the values); actives 0.56% (n = 360,000); AID 651725, 2012; in the data active = activity change below about -65%; inconclusive = mostly about -30% to -63%; also: % is scaled to controls: 0 for no effect and ±100 for the full control effect
#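 Six1/Eya2 binding was read as AlphaScreen signal after compounds were pinned into GST-Six1 plus His-tagged Eya2 (5X stock 250/500 nM) in pH 8.0 Tris/NaCl/TCEP buffer, beads added, then incubated 1 h, 37 C, dark.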
# RORgamma inh: qHTS for inhibitors of ROR gamma transcriptional activity | Drosophila S2 Gal4-RORgamma UAS-luciferase reporter, 20 h | Potency, µM (highest dose often 53.6 µM), for the others: top-dose activity change, negative = inhibition, most hits filed as inhibitors | actives 5.4% (n = 310,000) | AID 2551, 2010; also: potency is read from the fitted curve at half-maximal effect; % is scaled to controls: 0 for no effect and ±100 for the full control effect; nearly all actives have a fitted effect of over 60% in size
# Target sequence (P51450 whole entry, looked up, the tested form may be a part): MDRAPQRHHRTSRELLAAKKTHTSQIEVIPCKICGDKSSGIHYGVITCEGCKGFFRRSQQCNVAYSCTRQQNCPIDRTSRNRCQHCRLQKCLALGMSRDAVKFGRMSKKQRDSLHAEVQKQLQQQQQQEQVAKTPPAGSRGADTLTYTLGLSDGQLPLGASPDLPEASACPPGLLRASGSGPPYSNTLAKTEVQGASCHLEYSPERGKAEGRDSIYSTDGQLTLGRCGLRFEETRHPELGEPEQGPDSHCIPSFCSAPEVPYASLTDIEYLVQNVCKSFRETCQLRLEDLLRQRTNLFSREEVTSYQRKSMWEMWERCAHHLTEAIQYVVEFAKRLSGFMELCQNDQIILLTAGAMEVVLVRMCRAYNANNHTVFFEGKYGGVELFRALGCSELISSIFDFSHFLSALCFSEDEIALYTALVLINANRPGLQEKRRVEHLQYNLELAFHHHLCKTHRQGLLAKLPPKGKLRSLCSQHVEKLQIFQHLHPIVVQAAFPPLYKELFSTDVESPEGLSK
#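 Stably transfected Drosophila Schneider cells are the test system, with ROR gamma fused to Gal4 and luciferase under UAS control; luminescence is read after 20 hr of 700 uM copper sulfate induction at ambient temperature.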
# CtBP-E1A blk: qHTS Assay for Inhibitors of the CtBP/E1A Interaction; CtBP / adenovirus E1A interaction (AlphaScreen); AlphaScreen GST-E1A/His-CtBP binding, 1536-well; hits give low values; activity change, % (test concentration not listed); actives 0.49% (n = 340,000); AID 651724, 2012; in the data active = activity change below about -65%; inconclusive = mostly about -30% to -63%; also: % is scaled to controls: 0 for no effect and ±100 for the full control effect
#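 GST-E1A and His-tagged CtBP (125 nM each as 5X stock) were preincubated with pin-transferred compound for 2 h at 37 °C in the dark, then glutathione donor and nickel acceptor beads were added for 1 h before AlphaScreen reading.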
# Gal4-VP16 FLuc: VP16 counterscreen qHTS for inhibitors of ROR gamma transcriptional activity; Potency, µM (top dose mostly 53.6 µM), without a hit: at the top dose activity, negative = inhibition, usual class: inhibitors; Drosophila S2 Gal4-VP16 UAS-luciferase, luminescence, 20 h; actives 3.5% (n = 310,000);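 also: Gal4-VP16 expression switched on by copper sulfate through the metallothionein promoter; potency is read from the fitted curve at half-maximal effect; % is scaled to controls: 0 for no effect and ±100 for the full control effect; nearly all actives have a fitted effect of over 50% in size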
# MBNL1 CUG block: qHTS Assay for Inhibitors of MBNL1-poly(CUG) RNA binding. Potency, µM (highest dose often 57.5 µM), for inactives: top-dose activity change, negative = inhibition, usual class: inhibitors. actives 0.036% (n = 280,000). TR-FRET MBNL1-His/biotin-(CUG)12 binding, 665/545 ratio. Muscleblind-like protein 1 (Homo sapiens), Q9NR56; active = well fitted inhibition curve with a large enough effect in the signal ratio, with a control signal flat, not every such curve was filed as active; inconclusive = small, poorly fitted or top-dose-only effect, or effect the other way, or a change in a side signal; inactive = no such curve, though single readings can be large or run the other way; the % refers to the signal ratio; also: potency is read from the fitted curve at half-maximal effect; % is scaled to controls: 0 for no effect and ±100 for the full control effect
#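 TR-FRET readout: Ex 340 nm, 665/545 nm emission ratio, normalized to buffer-only (basal) and MBNL1-(CUG)12 controls. Complex of MBNL1-His with Biotin-(CUG)12, compounds 92 nM–58 uM, incubated 60 min at room temperature.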
# The depositor's hits bear a star; ? = inconclusive; nt = not tested or not shown; ! = repeats disagree; [ ] = remark or other dose. Unless noted, calls follow the shape of the dose curve; as a rule, active = well fitted curve in the direction sought with a large enough effect; inconclusive = small, poorly fitted or top-dose-only effect, or another doubt; inactive = no such curve, though single readings can be large; an effect the other way counts as inactive or inconclusive.
SMILES,CBFb-RUNX1 inh,Six1-Eya2 inh,RORgamma inh,CtBP-E1A blk,Gal4-VP16 FLuc,MBNL1 CUG block
COC(=O)CSc1n[nH]c(-c2ccncc2)n1,-21.6%,-9.5,-5.7%[0.365 µM],-14.8,nt,-6.6%
Cc1ccc(-c2nc3ccccc3o2)cc1NC(=S)NC(=O)c1cccs1,5.2%,-0.6,3.98µM*,14.4,?,-8.6%
Cc1ccc2[nH]c3c(N4CCc5ccccc5C4)ncnc3c2c1,-9.9%,-12.1,?,-1.5,3.16µM*,0.8%
Cc1ccc(Cc2cnc(N3C(=N)SC(C)C3=O)s2)cc1 (configuration not stated),-7.3%,-15.3,5.01µM*,-12.1,3.16µM*,16.1%
O=C(CNC(=O)c1ccc2c(c1)OCCO2)N/N=C/c1cccc(Br)c1,-14.7%,-3.9,29.7%,-1.5,-19.5%,-7.8%
NC(=S)N/N=C/c1cc([N+](=O)[O-])ccc1OCCOc1ccccc1,-0.7%,4.4,-32.0%,1.7,-12.2%,-3.0%
CCOc1cccc(/C=N/NC(=O)c2cccnc2)c1O,nt,?,0.199µM*,nt,0.316µM*,29.1%
CCCCc1ccc(NC(=S)Nc2cccnc2)cc1,0.5%,0.4,12.6µM*,-1.8,12.6µM*,-7.0%
O=C(NC(=S)NC1CCN(Cc2ccccc2)CC1)c1ccc(F)cc1,nt,-19.9,7.08µM*,0.7,11.2µM*,1.7%
CC(=O)Nc1ccc(NC(=O)Cn2cnc3c(cnn3C(C)(C)C)c2=O)cc1,-2.4%,0.0,-27.5%[0.365 µM],1.0,nt,-5.4%
C/C(CC(=O)NC(C)(C)C)=N\NC(N)=S,1.0%,14.4,11.2µM*,0.0,?,15.0%
Cc1ccc(S(=O)(=O)Nc2cccc(-n3cnnn3)c2)cc1,nt,-3.6,1.0%,nt,1.1%,5.1%
CC(OC(=O)CCCc1nc2ccccc2s1)C(=O)NC(N)=O (configuration not stated),6.9%,8.9,-33.7%,6.5,?,-0.1%
COc1ccc(Cl)cc1NC(=O)CN(C)C(=O)CCCNC(=O)c1ccc(Cl)cc1,nt,4.4,nt,nt,nt,nt
CC(C)(C)CC(=O)NC(=S)Nc1ccccc1C(F)(F)F,6.3%,3.6,3.16µM*,7.3,20µM*,-11.0%
COc1cc2[nH]cc(C(=O)NCc3cccs3)c(=O)c2cc1OC,nt,?,nt,-72.6*,nt,nt
COc1ccc2nc(N)sc2c1,-1.4%[21.7 µM],-1.6,-4.6%,3.6,7.0%,9.1%
CCCn1c(C)nc2c(NCCN3CCCCC3)nc(C)nc21,6.4%,nt,-1.1%,nt,-4.1%,nt
COCCN(Cc1nc(-c2ccc(-c3ccccc3)cc2)oc1C)C(C)C,nt,-1.9,11.2µM*,nt,?,11.6%
Cc1nc(SCc2nc3ccccc3[nH]2)c2oc3ccccc3c2n1,6.3%,-17.0,14.1µM*,-19.6,?,-3.9%
O=C(Nc1nnc(-c2ccccc2)o1)C1CCCCC1,10.6%,4.1,3.55µM*,3.7,7.94µM*,-1.0%
Cc1nn(-c2ccccn2)c2c1C(c1ccsc1)C1=C(CCCC1=O)N2 (configuration not stated),-0.8%,-0.2,?,-19.8,?,-8.0%
O=C(COc1ccc(Cl)cc1Cl)NC(=S)Nc1ccc(CN2CCOCC2)cc1,-8.2%,-11.9,15.8µM*,-0.2,?,-3.1%
Cn1cc(Cc2ccccc2)c(=O)c(Cc2ccccc2)c1,nt,4.2,nt,10.5,nt,nt
COc1cc2c(cc1OC)C(C)N(C(=S)NC(=O)c1ccccc1)CC2 (configuration not stated),-10.3%,-0.9,1.26µM*,6.2,2.24µM*,-1.4%
SMILES,CBFb-RUNX1 inh,Six1-Eya2 inh,RORgamma inh,CtBP-E1A blk,Gal4-VP16 FLuc,MBNL1 CUG block
O=C(C1=NOC2(C1)C(=O)N(Cc1ccccc1)c1ccccc12)N1CCOCC1 (configuration not stated),nt,0.7,nt,-0.4,nt,nt
C=CCOC(=O)c1sc(NC(=O)c2ccc(OC)cc2)nc1C,-0.7%,3.4,6.31µM*,5.2,-12.5%,?
COC(=O)C1CCN(S(=O)(=O)c2cc3c4c(c2)CCN4C(=O)CC3)CC1,nt,0.2,nt,0.5,nt,nt
CC(C)(C)C(=O)NC(=S)Nc1sc2c(c1C#N)CCCCC2,-3.3%,-19.3,7.08µM*,-2.6,14.1µM*,36.7%
O=C1C(CCCNC(=S)NCc2ccccc2)NC(=S)N1Cc1ccccc1 (configuration not stated),-4.2%,-15.9,22.4µM*,nt,?,-4.9%
COc1ccccc1NC(=O)C(C)Sc1nc(-c2ccccc2)cn1N (configuration not stated),nt,-19.4,nt,nt,nt,nt
O=C(NC(=S)Nc1ccc(F)cc1)c1ccc2c(c1)OCCO2,-1.1%,-13.5,7.08µM*,-6.9,?,0.1%
COc1ccc(/C=C2\SC(c3ccc(C)cc3)=NC2=O)cc1OC,-6.6%,-9.9,-0.1%,?,-10.3%[0.365 µM],-2.3%
CCN(CC)CCNC(=O)c1ccc(NC(=O)c2cccc(S(=O)(=O)Nc3ccc(C)cc3)c2)cc1,6.7%,-4.1,-105.0%,nt,15.8µM*,-0.8%
COC1=C(Nc2ccccc2OC)C(=O)c2ccccc2C1=O,?,?,-12.1%,?,-0.2%,?
Cc1ccsc1C(=O)N1CCC(CO)(Cc2ccccc2)CC1,1.9%,3.0,10µM*,-0.8,?,1.1%
Cc1cc(O)c(C(C)C)cc1C1(c2cc(C(C)C)c(O)cc2C)OC(=O)c2ccccc21,-4.4%,-15.0,?,-1.4,12.6µM*,-6.0%
Cc1cc(/C=N\NC(=O)COc2cccc3cccnc23)c(C)n1-c1ccccc1,-5.0%,-12.2,22.3%,-17.5,3.4%,-5.0%
S=c1[nH]nc(CCc2ccc(Cl)cc2)o1,-2.8%,9.9,7.94µM*,0.0,?,9.7%
CC(=O)Nc1ccc(Cc2ccncc2)cc1,9.7%,10.3,-22.2%,-0.3,4.9%[0.365 µM],-1.6%
COc1ccc(-n2nnnc2C2c3ccccc3C(=O)N2C2CCN(Cc3ccccc3)CC2)cc1 (configuration not stated),nt,-3.3,nt,3.7,nt,nt
COc1ccccc1NC(=S)N(CCN1CCOCC1)Cc1ccccc1F,4.7%,1.7,-20.9%,-2.3,-21.8%,-0.4%
CCCCc1ccc(NC(=O)CN2C(=O)C3CCCCC3C2=O)cc1 (configuration not stated),nt,4.9,nt,-0.5,nt,nt
COC(=O)N/N=C\C=C\c1ccc2c(c1)OCO2,5.7%,6.7,1.3%,-5.3,-7.2%,?
